According to the supplement of paper PMC11732987, “Enantioselective OTUD7B fragment discovery through chemoproteomics screening and high-throughput optimisation” (Communications Chemistry, 2025):

How the values were obtained:
Experiment in all cases: log2 ratio of Biotin-Ahx-Ub-VS probe labelling (fragment/DMSO); higher = less target engagement (more negative = stronger competition), active = hit call of the paper (q ≤ 0.05, log2 ratio ≤ -1)
Details in all cases: compound concentration: 200 uM; treatment time: 3 h
USP42 = target: T1, USP42 (UniProt Q9H9J4)
T1 sequence (whole entry): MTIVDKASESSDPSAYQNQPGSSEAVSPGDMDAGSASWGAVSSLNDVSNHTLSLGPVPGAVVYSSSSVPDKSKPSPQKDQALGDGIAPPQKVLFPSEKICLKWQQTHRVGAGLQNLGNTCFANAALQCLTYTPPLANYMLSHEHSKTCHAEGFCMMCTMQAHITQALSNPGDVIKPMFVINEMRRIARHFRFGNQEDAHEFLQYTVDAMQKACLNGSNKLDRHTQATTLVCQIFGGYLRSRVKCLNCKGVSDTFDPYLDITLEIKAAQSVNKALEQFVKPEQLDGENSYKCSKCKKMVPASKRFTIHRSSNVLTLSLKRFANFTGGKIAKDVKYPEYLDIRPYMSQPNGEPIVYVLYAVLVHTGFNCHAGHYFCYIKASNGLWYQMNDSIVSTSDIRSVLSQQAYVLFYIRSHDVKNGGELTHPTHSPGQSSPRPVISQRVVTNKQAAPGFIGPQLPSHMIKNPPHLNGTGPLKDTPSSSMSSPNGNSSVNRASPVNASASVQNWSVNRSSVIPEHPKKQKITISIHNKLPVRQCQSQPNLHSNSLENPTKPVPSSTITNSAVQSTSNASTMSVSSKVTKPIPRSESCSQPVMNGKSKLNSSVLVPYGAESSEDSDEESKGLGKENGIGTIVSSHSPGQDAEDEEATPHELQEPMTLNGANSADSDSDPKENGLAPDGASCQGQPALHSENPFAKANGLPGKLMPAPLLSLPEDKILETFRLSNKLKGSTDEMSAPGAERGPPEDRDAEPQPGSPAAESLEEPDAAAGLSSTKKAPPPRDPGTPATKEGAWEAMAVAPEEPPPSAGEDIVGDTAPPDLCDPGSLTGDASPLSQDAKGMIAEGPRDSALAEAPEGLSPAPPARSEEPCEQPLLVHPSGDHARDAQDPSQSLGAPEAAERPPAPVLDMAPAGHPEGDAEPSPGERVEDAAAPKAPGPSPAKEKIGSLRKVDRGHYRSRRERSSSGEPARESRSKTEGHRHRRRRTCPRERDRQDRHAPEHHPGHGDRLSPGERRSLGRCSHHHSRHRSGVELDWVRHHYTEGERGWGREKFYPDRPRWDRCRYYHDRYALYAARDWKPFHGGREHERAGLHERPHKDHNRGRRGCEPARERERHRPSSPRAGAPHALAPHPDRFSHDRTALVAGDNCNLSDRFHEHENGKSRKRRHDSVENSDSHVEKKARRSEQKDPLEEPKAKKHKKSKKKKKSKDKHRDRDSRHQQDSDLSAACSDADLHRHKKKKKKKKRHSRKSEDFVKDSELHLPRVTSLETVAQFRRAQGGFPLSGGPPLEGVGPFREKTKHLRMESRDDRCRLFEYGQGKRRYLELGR
Summary of the method: (§1)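 Each value is an average log2 ratio of fragment to vehicle, tested by unpaired t-test. The underlying Spectronaut label-free quantities were global-median-normalised, and only proteins with ≥2 unique peptides were included. Triplicate HEK293T lysate samples (495 µg) were exposed to fragment at 200 µM or vehicle for 3 h, then to Biotin-Ahx-Ub-VS at 0.5 µM final for 1 h, before NeutrAvidin enrichment of labelled DUBs, LysC and trypsin digestion, and diaPASEF LC-MS/MS.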

USP46 = USP46 (UniProt P62068)
Summary of the method: as §1

USP47 = target: T2, USP47 (UniProt Q96K76)
T2 sequence (whole entry): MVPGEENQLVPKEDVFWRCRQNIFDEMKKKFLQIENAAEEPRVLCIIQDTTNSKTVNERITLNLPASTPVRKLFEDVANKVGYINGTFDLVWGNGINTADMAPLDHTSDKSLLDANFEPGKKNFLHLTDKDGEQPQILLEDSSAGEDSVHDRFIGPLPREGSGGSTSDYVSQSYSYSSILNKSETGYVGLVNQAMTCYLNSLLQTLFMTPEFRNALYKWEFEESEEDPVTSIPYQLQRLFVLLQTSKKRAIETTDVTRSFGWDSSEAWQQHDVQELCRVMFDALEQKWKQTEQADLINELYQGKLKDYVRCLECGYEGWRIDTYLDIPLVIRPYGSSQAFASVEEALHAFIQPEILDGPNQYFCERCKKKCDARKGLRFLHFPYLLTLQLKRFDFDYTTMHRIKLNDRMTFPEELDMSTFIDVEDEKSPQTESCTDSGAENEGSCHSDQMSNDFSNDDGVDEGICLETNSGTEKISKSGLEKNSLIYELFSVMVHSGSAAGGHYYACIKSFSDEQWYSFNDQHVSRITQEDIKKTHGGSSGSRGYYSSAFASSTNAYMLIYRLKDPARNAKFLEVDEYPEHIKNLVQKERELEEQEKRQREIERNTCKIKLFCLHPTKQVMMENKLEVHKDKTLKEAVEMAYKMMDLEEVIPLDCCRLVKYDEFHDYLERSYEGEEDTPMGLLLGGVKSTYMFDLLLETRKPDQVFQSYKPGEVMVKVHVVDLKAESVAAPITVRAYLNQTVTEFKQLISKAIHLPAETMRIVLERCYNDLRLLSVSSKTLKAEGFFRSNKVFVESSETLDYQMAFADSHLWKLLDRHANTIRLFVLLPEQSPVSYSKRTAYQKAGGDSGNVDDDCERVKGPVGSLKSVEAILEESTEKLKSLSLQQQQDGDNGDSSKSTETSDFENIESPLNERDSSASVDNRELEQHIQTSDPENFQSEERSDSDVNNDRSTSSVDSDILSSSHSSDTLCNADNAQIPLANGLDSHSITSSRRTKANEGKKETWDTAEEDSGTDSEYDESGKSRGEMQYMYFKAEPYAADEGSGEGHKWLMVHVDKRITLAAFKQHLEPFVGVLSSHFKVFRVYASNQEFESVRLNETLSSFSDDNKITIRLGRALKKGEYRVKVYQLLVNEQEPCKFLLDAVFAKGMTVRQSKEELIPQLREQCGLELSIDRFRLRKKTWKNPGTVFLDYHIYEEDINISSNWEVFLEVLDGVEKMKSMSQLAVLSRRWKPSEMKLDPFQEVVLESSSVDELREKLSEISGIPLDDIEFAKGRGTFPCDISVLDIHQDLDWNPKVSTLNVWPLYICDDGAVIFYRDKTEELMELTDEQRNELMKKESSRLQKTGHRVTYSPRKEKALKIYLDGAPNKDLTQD
Summary of the method: as §1

USP48 = target: T3, USP48 (UniProt Q86UV5)
T3 sequence (whole entry): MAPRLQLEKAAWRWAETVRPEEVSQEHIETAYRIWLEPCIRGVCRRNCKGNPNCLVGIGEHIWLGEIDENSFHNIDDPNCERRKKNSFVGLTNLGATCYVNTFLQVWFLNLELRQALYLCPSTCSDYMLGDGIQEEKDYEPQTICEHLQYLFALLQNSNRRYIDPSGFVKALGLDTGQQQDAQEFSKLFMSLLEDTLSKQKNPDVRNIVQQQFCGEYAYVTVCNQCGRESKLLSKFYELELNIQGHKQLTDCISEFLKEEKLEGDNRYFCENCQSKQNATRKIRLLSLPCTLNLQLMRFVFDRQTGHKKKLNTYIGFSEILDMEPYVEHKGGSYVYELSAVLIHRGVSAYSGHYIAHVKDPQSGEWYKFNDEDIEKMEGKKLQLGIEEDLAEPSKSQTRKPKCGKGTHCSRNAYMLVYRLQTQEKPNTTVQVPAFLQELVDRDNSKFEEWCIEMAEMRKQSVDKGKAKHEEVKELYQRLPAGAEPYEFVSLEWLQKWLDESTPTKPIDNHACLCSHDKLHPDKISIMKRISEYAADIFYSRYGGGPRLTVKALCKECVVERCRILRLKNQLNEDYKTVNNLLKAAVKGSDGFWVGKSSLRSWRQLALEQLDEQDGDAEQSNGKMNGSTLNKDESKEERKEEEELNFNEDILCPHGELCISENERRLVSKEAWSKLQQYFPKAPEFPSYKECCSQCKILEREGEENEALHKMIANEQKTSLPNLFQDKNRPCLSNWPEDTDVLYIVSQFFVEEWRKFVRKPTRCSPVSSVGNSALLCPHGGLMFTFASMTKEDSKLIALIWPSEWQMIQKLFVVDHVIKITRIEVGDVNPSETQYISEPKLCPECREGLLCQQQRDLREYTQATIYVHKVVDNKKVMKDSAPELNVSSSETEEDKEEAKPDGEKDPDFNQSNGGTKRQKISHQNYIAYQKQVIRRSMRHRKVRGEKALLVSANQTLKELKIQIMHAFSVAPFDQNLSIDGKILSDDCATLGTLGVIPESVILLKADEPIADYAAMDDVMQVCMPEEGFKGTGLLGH
Summary of the method: as §1

USP5 = target: T4, USP5 (UniProt P45974)
T4 sequence (whole entry): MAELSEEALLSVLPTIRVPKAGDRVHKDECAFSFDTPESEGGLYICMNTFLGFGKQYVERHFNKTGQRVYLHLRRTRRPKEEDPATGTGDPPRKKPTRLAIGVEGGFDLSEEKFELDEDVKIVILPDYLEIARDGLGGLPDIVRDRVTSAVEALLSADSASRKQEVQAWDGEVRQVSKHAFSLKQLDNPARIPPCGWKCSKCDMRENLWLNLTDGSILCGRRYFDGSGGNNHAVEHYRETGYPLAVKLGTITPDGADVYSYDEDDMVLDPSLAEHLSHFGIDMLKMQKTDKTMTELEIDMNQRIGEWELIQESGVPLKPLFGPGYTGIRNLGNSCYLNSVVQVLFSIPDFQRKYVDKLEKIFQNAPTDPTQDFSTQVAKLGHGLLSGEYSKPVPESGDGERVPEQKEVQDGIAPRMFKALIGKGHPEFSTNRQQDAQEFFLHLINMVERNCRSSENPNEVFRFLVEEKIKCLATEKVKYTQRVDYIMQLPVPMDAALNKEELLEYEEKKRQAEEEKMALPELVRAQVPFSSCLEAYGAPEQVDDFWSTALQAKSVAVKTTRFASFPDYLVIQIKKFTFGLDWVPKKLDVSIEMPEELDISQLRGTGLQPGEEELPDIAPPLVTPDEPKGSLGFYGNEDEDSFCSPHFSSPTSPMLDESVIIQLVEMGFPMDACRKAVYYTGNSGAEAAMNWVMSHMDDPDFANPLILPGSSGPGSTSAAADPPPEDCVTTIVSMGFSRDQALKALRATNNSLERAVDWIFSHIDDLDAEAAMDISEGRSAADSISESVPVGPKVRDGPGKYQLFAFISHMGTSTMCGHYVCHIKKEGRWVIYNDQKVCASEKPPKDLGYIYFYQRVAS
Summary of the method: as §1

USP54 = USP54 (UniProt Q70EL1)
Summary of the method: as §1

USP7 = USP7 (UniProt Q93009)
Summary of the method: as §1

USP8 = target: T5, USP8 (UniProt P40818)
T5 sequence (whole entry): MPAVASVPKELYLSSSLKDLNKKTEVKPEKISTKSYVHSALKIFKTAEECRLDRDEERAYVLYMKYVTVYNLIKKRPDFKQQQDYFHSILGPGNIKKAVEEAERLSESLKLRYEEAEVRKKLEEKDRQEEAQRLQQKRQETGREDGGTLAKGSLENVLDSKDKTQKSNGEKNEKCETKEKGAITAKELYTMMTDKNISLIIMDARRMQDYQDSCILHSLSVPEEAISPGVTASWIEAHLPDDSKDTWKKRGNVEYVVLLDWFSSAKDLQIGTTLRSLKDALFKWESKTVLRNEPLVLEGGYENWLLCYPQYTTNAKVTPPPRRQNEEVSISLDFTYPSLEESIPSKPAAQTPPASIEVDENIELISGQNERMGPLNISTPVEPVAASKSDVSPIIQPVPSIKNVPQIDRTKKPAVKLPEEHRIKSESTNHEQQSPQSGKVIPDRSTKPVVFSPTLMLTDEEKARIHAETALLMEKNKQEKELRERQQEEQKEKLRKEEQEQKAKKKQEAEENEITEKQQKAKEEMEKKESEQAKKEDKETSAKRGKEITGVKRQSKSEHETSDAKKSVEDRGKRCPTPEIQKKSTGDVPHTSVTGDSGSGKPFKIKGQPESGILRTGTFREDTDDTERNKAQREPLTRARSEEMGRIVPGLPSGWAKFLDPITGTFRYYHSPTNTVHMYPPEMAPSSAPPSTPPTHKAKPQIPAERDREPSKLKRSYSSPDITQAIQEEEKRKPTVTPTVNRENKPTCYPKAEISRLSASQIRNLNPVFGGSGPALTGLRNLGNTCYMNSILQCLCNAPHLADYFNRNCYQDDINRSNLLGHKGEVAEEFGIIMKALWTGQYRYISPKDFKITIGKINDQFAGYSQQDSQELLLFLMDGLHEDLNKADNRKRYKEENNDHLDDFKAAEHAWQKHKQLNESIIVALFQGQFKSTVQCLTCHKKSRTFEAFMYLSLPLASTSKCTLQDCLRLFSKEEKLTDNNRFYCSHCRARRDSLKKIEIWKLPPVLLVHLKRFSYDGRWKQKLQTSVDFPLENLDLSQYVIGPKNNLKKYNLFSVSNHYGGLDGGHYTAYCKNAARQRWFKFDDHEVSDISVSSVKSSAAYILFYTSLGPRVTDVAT
Summary of the method: as §1

USP9X = USP9X (UniProt Q93008)
Summary of the method: as §1

UniProt O00487 = target: UniProt O00487
Summary of the method: as §1

Measured: log2 ratio of Biotin-Ahx-Ub-VS probe labelling

USP9X, sequence (Q93008 whole entry): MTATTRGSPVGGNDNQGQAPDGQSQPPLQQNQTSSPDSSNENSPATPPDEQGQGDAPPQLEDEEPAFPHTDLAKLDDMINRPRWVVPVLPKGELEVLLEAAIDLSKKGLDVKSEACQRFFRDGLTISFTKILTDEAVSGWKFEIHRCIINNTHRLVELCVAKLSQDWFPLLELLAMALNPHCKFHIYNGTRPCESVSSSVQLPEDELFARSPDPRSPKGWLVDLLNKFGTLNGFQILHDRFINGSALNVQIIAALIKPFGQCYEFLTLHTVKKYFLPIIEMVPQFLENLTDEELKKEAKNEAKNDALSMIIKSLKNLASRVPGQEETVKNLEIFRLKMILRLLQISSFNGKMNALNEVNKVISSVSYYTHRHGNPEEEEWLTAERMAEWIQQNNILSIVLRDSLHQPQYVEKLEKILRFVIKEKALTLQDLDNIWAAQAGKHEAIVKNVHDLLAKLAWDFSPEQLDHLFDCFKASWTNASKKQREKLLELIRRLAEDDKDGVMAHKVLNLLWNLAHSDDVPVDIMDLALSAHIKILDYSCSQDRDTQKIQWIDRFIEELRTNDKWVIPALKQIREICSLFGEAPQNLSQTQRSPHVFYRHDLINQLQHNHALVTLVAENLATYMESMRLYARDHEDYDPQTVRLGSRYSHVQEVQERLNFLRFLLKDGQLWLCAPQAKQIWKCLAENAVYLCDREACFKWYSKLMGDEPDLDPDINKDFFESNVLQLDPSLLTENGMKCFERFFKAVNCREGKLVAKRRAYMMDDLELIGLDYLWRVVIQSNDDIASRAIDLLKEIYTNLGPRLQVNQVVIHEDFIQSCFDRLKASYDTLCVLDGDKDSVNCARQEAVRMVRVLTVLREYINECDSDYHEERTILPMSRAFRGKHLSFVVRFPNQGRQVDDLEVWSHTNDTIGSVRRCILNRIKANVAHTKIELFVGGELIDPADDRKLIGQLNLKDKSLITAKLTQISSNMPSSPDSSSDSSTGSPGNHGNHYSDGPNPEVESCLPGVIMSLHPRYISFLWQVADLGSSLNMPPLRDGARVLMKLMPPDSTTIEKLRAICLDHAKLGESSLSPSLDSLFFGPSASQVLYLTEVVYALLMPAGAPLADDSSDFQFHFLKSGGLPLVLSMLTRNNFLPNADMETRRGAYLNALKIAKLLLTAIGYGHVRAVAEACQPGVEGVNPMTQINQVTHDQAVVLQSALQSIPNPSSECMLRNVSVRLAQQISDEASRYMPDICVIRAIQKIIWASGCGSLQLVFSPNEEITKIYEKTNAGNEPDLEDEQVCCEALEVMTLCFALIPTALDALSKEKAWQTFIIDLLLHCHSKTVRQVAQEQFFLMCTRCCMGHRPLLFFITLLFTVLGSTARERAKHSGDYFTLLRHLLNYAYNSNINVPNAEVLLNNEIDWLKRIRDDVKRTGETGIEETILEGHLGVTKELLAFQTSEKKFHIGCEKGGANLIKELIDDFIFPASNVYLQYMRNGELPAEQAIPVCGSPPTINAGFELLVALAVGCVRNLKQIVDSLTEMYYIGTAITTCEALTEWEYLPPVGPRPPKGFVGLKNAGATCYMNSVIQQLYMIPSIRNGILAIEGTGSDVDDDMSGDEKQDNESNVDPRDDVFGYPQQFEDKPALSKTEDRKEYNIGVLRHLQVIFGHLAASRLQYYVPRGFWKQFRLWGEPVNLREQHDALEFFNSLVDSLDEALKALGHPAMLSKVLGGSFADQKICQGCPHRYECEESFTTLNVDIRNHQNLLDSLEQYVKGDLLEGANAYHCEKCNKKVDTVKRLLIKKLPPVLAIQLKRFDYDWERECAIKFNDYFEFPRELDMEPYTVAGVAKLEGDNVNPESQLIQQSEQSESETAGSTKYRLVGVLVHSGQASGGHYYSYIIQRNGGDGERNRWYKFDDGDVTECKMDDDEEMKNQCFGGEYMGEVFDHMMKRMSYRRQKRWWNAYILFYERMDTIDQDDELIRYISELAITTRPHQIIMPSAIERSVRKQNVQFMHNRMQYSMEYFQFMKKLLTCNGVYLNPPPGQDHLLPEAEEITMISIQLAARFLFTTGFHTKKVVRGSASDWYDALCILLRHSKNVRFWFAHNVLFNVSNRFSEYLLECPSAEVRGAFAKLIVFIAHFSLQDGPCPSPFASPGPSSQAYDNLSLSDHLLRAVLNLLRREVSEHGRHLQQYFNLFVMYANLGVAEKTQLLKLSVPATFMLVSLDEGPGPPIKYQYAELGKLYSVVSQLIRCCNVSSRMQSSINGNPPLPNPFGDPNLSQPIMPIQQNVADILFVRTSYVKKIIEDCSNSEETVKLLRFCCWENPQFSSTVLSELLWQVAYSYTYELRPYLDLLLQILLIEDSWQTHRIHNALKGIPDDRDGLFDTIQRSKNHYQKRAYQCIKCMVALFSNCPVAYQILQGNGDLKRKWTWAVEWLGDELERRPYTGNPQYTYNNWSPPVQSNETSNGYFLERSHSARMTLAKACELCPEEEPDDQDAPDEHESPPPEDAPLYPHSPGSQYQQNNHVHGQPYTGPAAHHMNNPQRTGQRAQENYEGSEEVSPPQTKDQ
USP46, sequence (P62068 whole entry): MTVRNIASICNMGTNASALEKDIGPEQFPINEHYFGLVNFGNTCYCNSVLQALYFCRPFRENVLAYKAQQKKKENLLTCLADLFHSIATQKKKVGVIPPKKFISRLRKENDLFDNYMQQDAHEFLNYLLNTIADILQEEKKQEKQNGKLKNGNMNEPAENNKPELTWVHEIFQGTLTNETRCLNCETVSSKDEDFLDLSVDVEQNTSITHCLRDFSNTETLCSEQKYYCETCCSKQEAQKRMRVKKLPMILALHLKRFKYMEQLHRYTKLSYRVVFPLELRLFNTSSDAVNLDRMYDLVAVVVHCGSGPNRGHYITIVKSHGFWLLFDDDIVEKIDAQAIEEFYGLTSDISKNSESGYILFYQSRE
UniProt O00487, sequence (O00487 whole entry): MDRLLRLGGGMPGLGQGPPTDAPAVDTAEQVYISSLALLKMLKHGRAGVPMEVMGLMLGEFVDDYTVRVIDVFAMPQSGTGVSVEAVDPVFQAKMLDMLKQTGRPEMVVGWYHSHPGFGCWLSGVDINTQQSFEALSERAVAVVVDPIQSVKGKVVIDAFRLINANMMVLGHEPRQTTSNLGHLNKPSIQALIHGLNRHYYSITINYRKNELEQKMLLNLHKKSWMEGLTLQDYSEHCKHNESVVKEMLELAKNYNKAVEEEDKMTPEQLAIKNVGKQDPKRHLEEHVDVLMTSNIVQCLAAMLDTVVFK
USP54, sequence (Q70EL1 whole entry): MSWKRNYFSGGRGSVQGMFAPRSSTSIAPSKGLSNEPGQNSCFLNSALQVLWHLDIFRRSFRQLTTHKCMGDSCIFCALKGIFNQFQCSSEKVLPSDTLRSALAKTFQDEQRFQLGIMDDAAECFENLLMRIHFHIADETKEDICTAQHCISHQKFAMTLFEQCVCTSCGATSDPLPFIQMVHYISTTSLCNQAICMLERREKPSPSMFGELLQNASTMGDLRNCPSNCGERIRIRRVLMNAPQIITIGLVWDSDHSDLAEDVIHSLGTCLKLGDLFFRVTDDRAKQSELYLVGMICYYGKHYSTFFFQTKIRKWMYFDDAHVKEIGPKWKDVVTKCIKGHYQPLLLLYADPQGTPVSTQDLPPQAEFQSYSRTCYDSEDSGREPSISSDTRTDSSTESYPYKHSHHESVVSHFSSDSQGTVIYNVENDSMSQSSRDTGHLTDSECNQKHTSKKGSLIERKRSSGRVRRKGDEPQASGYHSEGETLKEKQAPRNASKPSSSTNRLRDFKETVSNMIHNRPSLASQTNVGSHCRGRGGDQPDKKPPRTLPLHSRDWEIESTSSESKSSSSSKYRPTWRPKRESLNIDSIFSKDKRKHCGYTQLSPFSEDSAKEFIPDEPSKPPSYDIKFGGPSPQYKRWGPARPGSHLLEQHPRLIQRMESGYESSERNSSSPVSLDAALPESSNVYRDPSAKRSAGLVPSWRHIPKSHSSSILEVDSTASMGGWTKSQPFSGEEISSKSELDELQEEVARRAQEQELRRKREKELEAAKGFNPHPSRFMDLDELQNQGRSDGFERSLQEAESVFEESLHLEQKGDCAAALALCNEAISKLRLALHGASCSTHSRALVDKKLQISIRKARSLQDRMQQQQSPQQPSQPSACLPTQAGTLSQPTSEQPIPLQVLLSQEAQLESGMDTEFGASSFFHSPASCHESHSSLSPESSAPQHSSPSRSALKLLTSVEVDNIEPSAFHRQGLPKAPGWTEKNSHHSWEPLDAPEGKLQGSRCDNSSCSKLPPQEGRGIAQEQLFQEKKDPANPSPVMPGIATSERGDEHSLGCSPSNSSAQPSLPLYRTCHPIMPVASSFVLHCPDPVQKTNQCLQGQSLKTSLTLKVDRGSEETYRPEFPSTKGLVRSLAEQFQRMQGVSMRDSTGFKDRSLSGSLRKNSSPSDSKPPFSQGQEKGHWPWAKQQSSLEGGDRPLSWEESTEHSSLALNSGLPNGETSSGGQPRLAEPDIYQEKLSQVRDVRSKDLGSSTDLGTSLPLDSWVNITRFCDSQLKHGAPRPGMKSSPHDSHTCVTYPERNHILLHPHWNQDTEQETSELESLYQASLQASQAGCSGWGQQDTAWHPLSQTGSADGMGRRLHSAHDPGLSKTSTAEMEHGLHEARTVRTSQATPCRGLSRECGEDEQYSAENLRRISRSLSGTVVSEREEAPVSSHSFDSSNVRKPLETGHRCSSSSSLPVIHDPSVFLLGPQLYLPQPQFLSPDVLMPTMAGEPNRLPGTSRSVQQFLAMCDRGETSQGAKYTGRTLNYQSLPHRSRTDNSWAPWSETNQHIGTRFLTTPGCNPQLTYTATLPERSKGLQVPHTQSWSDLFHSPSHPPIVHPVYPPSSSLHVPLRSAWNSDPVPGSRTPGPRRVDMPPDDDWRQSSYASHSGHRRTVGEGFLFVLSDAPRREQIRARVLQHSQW

C[C@@H](NC(=O)CCl)c1cccc(C#N)c1
inactive: USP42 0.213 | USP46 0.013 | USP47 -0.609 | USP48 -0.209 | USP5 0.067 | USP54 0.0518 | USP7 -0.0563 | USP8 -0.19 | USP9X -0.116 | UniProt O00487 0.0457

O=C(CCl)N1CCC2(CCC(O)CC2)CC1
inactive: USP42 0.175 | USP46 0.0165 | USP47 -0.0514 | USP48 -0.0801 | USP5 0.218 | USP54 0.833 | USP7 -0.00495 | USP8 -0.382 | USP9X -0.156 | UniProt O00487 0.0439

O=C(CCl)Nc1ccc(F)cc1F
inactive: USP42 -0.555 | USP46 -0.0216 | USP47 -0.211 | USP48 -0.0331 | USP5 -0.0493 | USP54 0.615 | USP7 -0.0738 | USP8 -0.257 | USP9X -0.218 | UniProt O00487 -0.099

Cl.Cn1nccc1C(NC(=O)CCl)c1ccccc1 (stereo not given)
active: USP47 -1.1
inactive: USP42 0.0316 | USP46 0.114 | USP48 -0.11 | USP5 0.239 | USP54 0.34 | USP7 -0.284 | USP8 -0.582 | USP9X -0.0773 | UniProt O00487 -0.0868
